# Rows were chosen to be rich in hits. Some 1.1% of all compounds tested hit in one or more screens of this group.
# HTR5A ag ctr: activates human HTR5A in OPRM1-OPRD1 agonist counter-screen; AID 504692; activation, % at 9.3 µM; P47898; HTR5A agonist assay, luminescence, cell-based; hit rate 0.61% among 340,000; in the data active = activation mostly above about 9.5%, no sharp cut-off; inactive = mostly below about 7.6%;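 also: 0% = cells with vehicle only and 100% = reference agonist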
# Target sequence (P47898 whole entry, looked up): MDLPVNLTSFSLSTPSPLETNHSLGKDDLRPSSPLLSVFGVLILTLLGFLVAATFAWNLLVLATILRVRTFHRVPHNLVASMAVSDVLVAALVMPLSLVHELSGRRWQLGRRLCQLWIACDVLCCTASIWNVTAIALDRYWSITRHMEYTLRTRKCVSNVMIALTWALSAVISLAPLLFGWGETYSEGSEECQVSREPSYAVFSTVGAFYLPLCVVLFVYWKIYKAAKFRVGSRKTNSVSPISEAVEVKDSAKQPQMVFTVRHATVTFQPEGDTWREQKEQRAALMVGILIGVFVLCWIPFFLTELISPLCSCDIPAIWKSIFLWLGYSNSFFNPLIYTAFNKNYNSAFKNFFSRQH
# OPRM1-OPRD1 ag: agonists of human mu-delta opioid receptor heterodimerization; cells, OPRM1-OPRD1 heterodimerization, luminescence; activation, % at 9.3 µM; AID 504326; P35372+P41143; hit rate 0.3% among 340,000; in the data active = activation above about 18%;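 also: 0% = vehicle-treated cells and 100% = reference agonist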
# HTR5A inv ctr: HTR5A inverse agonism, opioid heterodimer counter-screen; P47898; HTR5A cell line, luminescence; inhibition, % at 9.3 µM; hit rate 0.083% among 340,000; AID 504634; in the data active = inhibition mostly above about 23%, no sharp cut-off; inactive = mostly below about 18%;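 also: 0% = cells with DMSO and 100% = no-cell wells with DMSO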
# OPRM1-OPRD1 inv: inverse agonist of human OPRM1-OPRD1 heterodimerization; cell-based MOR-DOR heterodimer luminescence, inverse agonism; hit rate 0.21% among 340,000; inhibition, % at 9.3 µM; P35372+P41143; in the data active = inhibition above about 22%, passing the limit was not always enough;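 also: 0% = cells with DMSO and 100% = wells without cells with DMSO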
# The depositor's hits bear a star.
SMILES,HTR5A ag ctr,OPRM1-OPRD1 ag,HTR5A inv ctr,OPRM1-OPRD1 inv
O=C(CSc1nccc(-c2cccs2)n1)Nc1ccc(Cl)cc1,1,-3,-38,14
CC(C)(C)c1ccc(S(=O)(=O)NNC(=O)c2cc3ccccc3[nH]2)cc1,13*,15,-48,-73
COc1cc(C)ccc1OCCCOc1c(Cl)cccc1Cl,0,3,-1,-15
Cc1nc(SCC(=O)NNC(=O)c2ccc(F)cc2)c2ccccc2n1,13*,-2,-31,8
COCCC(=O)Nc1ccc2c(c1)CN(C(=O)c1ccc(CSC)o1)CC2,11*,-2,-41,10
CCOc1ccc(S(=O)(=O)NCCC(=O)NCCCSc2ccccc2)cc1,-11,0,29,3
CN1CCN(Cc2nc3ccccc3c(=O)n2Cc2nc(-c3ccccc3F)cs2)CC1,10,4,-34,-20
Cc1cc(S(=O)(=O)NCCc2ccccc2)ccc1-n1cnnn1,2,0,-5,0
N/C(=N\OC(=O)c1ccc2ccccc2c1)c1ccccc1Cl,29*,22*,-75,-89
COc1ccc(-n2c(Cn3c(=O)sc4ccccc43)nnc2SC)cc1,12*,0,-33,0
O=c1[nH]cnc(O)c1C(c1ccc(Br)cc1)c1c(O)nc[nH]c1=O,6,-2,17,10
Cc1cccc(NC(=O)CN2C(=O)N/C(=C/c3ccc(C)s3)C2=O)c1,12*,23*,-23,-145
OCCCN=C1CCCc2c1[nH]c1ccc(Cl)cc21,5,0,-11,2
COc1c(C(=O)NC(=S)Nc2nnn(C)n2)cc2ccccc2c1Br,-1,-1,2,3
CCCNS(=O)(=O)c1ccc(OCC(=O)Nc2ccc3c(c2)OCCO3)cc1,-3,-1,7,6
CCC(C)Sc1cc(-c2nc3ccc(C)cn3c2NCc2ccccc2)ccc1OC (stereo not drawn),16*,21*,10,-124
O=C(CCCCCn1c(=S)[nH]c2ccc(N3CCOCC3)cc2c1=O)NCc1ccc(Cl)cc1,13*,2,-35,-11
Cc1cccc2sc(NNC(=O)c3ccc(S(=O)(=O)N4CC(C)CC(C)C4)cc3)nc12 (stereo not drawn),15*,23*,-43,-133
CCCCn1c(SCC(=O)Nc2sc3c(c2C(N)=O)CCC3)nnc1-c1ccccc1,14*,2,-25,-13
O=C(NCc1ccco1)c1cc2ccccc2o1,0,-1,0,8
Cc1nc2oc3ccccc3c(=O)c2c(=O)n1Cc1ccccc1,-6,-2,1,9
O=S(=O)(c1ccccc1)N1CCN(C(=S)NC2CCCC2)CC1,2,-2,-4,7
CSc1ccccc1NC(=O)COC(=O)CCC(=O)c1ccc(F)cc1,8.4*,-1,-33,4
Cc1ccc(-c2nn(-c3ccccc3)cc2CO)cc1,0,-2,2,8
COc1ccccc1CN=C1NC(=O)C(CC(=O)Nc2ccc(C(C)=O)cc2)S1 (stereo not drawn),13*,0,8,-2
SMILES,HTR5A ag ctr,OPRM1-OPRD1 ag,HTR5A inv ctr,OPRM1-OPRD1 inv
CC1CC(c2ccccc2)n2nc(N3C(=O)c4ccccc4C3=O)nc2N1 (stereo not drawn),1,-4,7,17
CCOC(=O)c1sc(N(Cc2ccccc2)C(=O)COC(=O)c2ccccc2O)nc1C,2,0,-7,1
O=C(O)COc1ccccc1/C=N/NC(=O)c1ccc2c(c1)OCCO2,-5,-1,18,4
CC(C)c1ccc(S(=O)(=O)/N=C2\C=C(NS(=O)(=O)c3ccccc3)C(=O)c3ccccc32)cc1,-6,-5,15,30*
COc1ccc(C(=O)COC(=O)CCN2C(=O)C3C4CC(C(Br)C4Br)C3C2=O)cc1 (stereo not drawn),13,-1,24,9
COc1ccc(CNC(=O)CN2C(=O)C(C)N(c3ccc(C)cc3)C2=O)cc1 (stereo not drawn),12*,-1,-8,8
O=C(Nc1cccc(S(=O)(=O)N2CCOCC2)c1)c1cc(S(=O)(=O)N2CCOCC2)c(Cl)cc1Cl,3,1,-12,-3
Cc1[nH]c2ccc(-c3nnc(SCC(=O)c4ccccc4F)o3)cc2c1C,12*,2,-3,-12
C=CCN1C=C2C(=O)C(C)(OC(=O)C3CCCC3)C(=O)C(c3ccccc3)=C2C=C1CCCC(=O)OC (stereo not drawn),12*,6,22,-32
Cc1ccc(NS(=O)(=O)c2ccc(NC(=O)c3cccs3)cc2)cc1,8.3*,7,-10,-38
Cc1csc(NC(=O)c2c(O)c3c(n(CC(C)C)c2=O)CCCC3)n1,11*,-3,-15,18
Cc1nc2cc(NS(=O)(=O)c3ccc(Br)cc3)ccc2n1C,-3,-1,4,6
Oc1[nH]c2ccccc2c1N=Nc1ccccc1,1,-1,-4,5

# Screens as filed in PubChem BioAssay.
